Shown are actives, neighbours in structure and some others; about 13% of the full set was active somewhere.
USP17 block – inhibitors of human USP17 deubiquitinase. A8MUK1. purified USP17, Ub-rhodamine cleavage fluorescence, 3 h. inhibition, % at 50 µM. hit rate 6.5% among 47,000
USP8 inh – human USP8 deubiquitinase inhibition | P40818 | purified USP8, Ub-rhodamine cleavage fluorescence, 30 min | inhibition, % at 20 µM | hit rate 4.2% among 47,000 | AID 1645853
USP30 inh – inhibitors of human USP30 deubiquitinase. purified USP30, Ub-rhodamine cleavage fluorescence. hit rate 5.3% among 47,000. Q70CQ3. inhibition, % at 25 µM
USP28 inh – inhibitors of human USP28 deubiquitinase | Q96RU2 | purified USP28, Ub-rhodamine cleavage fluorescence, 30 min | inhibition, % at 25 µM | hit rate 3% among 47,000
Target sequence (Q96RU2 whole entry, looked up): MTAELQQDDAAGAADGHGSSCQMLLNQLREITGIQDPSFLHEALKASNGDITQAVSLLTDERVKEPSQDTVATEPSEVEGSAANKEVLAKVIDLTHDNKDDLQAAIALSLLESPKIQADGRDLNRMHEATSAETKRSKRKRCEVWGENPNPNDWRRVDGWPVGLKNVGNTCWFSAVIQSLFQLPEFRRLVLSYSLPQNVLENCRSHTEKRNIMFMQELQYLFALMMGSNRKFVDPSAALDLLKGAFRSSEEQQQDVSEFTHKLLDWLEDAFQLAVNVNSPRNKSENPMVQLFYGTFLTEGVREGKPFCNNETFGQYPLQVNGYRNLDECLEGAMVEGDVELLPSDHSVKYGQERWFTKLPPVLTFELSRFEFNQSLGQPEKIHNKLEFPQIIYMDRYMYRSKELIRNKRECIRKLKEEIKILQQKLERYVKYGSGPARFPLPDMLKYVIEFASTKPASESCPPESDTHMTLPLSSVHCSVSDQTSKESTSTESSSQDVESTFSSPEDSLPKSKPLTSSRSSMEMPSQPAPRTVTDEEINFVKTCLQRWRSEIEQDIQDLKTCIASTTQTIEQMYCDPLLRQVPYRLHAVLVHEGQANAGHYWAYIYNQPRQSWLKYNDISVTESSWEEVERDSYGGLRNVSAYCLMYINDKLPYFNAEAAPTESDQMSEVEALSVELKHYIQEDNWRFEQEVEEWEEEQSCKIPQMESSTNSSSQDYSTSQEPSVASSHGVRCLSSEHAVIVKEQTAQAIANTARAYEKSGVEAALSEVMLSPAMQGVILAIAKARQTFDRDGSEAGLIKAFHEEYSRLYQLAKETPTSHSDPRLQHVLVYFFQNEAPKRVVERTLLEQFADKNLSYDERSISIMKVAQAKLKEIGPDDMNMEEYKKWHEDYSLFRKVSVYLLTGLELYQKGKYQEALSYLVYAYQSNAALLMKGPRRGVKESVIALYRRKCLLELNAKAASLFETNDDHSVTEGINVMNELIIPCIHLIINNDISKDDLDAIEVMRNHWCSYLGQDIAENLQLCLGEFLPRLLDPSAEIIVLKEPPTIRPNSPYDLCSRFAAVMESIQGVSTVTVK
* hit, by the source's call; . = no result given. Cut-off read from the data, not from the text of the source: active = inhibition above about 30%; inactive = the rest.

SMILES | USP17 block | USP8 inh | USP30 inh | USP28 inh
O=C(Nc1nc2c(s1)CN(C(=O)c1cc(-c3ccco3)on1)CC2)C1CC1 | 34.8* | -4.2 | -83.3 | 3.5
Cc1ccc(C(CC(=O)Nc2cccc(C)n2)N2Cc3ccccc3C2=O)cc1 (configuration not stated) | 41.4* | 17.1 | 0.4 | 14.8
Cc1ccc(S(=O)(=O)c2nnn3c2nc(NCc2ccco2)c2sccc23)cc1 | -24.6 | 32.5* | -72.0 | -7.3
CC1=C(Cn2c3cccc(=O)c-3nc3ccccc32)CCC(C)(C)C1 | 77.8* | 58.6* | 20.4 | 73.6*
C[C@H](NC(=O)[C@H](Cc1c[nH]c2ccccc12)n1c(=O)[nH]c2ccccc2c1=O)C(=O)NCC1CCC(C(=O)O)CC1 (some centres not stated) | -10.2 | -17.8 | -14.0 | -4.3
O=C(NC1CCCCC1)C(c1ccc(O)cc1)N(Cc1ccccc1)C(=O)c1ccc2c(c1)OCCO2 (configuration not stated) | -2.9 | -2.3 | -20.6 | -3.9
Cc1ccc(-c2nc3ncccc3o2)cc1NC(=O)COc1ccc([N+](=O)[O-])cc1 | 40.5* | -6.0 | -23.2 | -33.0
O=C(Nc1ccc(F)cc1)c1c(O)c2cccnc2n(-c2ccccc2)c1=O | 7.4 | 10.5 | 8.3 | -4.1
Cc1ccccc1NC(=O)c1cc2c(CO)cnc(C)c2oc1=Nc1cccc(F)c1 | 3.4 | 1.8 | 13.6 | -3.8
COc1ccc(Cl)cc1C(=O)NNC(=O)c1cc(-c2ccccc2)n[nH]1 | 10.8 | 85.1* | 4.8 | -1.6
CCC1(C)Cc2c(sc3nc(SCC(=O)Nc4ccc(C(C)=O)cc4)nc(N)c23)CO1 (configuration not stated) | 63.2* | -0.7 | -1.6 | 4.5
Cc1ccc2cnn(CC(=O)NCCc3ccccc3)c2c1 | -0.6 | -0.3 | -3.6 | -8.8
O=S(=O)(NCc1ccccn1)c1ccc(-c2cc(C(F)(F)F)on2)s1 | -2.5 | -50.8 | -35.1 | 0.4
Cc1ccc(NC(=O)CCc2nc(-c3cccnc3)no2)cc1 | -45.4 | -172.4 | -16.2 | -1.3
COc1ccc(-c2cc3c(=O)n(CC(=O)Nc4ccc(Cl)cc4)ccn3n2)cc1 | 18.7 | 10.3 | 19.2 | 11.2
CCOc1ccc(NC(=O)CSc2nnc(-c3ccccn3)n2Cc2ccco2)cc1 | -33.2 | -168.0 | -38.2 | -9.1
O=C(Nc1ccnn1Cc1ccccc1)c1cccnc1SC(F)F | 10.6 | 5.7 | 10.1 | 13.7
Cc1ccc(NC(=O)CSc2ccc(NC(=O)c3ccc(C(=O)O)cc3C(=O)O)cc2)c(C)c1 | 6.6 | 10.3 | 17.6 | 19.1
Cn1ncc(Cl)c1C(=O)Nc1ccc2nc(NC(=O)C3CCCCC3)sc2c1 | 37.8* | 58.2* | 12.2 | 7.7
COc1cc(CCNC(=O)Cc2cccc(Br)c2)ccc1OCc1ccccc1 | 22.6 | 14.5 | 48.5* | 23.7
CC1CCCCN1CCCNC(=O)Nc1ccc(Cl)cc1 (configuration not stated) | -2.2 | 7.5 | -7.0 | 9.8
O=C(Cc1ccc(F)cc1)N1CCC2(CC1)NCCc1[nH]cnc12 | 8.1 | 38.5* | 9.8 | 7.2
O=C1CC(C(=O)Nc2ccccc2F)n2c(nc3ccccc32)N1 (configuration not stated) | 18.5 | 39.0* | 19.9 | 8.8
Cc1ccccc1C(=O)N1CCc2cc3ccccc3nc21 | -11.3 | -55.4 | 7.3 | 3.4
CCn1cncc1CN1CCc2cc(OC)c(OC)cc2C1c1ccncc1 (configuration not stated) | -9.0 | -50.6 | 6.1 | 6.7
SMILES | USP17 block | USP8 inh | USP30 inh | USP28 inh
Cc1cccc(CNc2cc(-n3ccnc3)ncn2)c1 | 9.3 | 11.3 | 3.2 | 27.8
CCc1nnc(-c2nnc(NCCOc3ccccc3OC)c3ccccc23)o1 | 19.5 | 66.0* | 33.5* | 8.0
CCN(CC)c1ccc(NC(=O)c2cc(=O)[nH]c3ccccc23)cc1 | -7.0 | 16.5 | -26.5 | -12.0
O=C(CSc1nnc(-c2ccncc2)o1)N1CCCc2ccccc21 | 0.7 | 0.6 | 32.5* | 5.5
N#Cc1ccc(CC(C(=O)Nc2ccc3c(c2)OCO3)C(=O)c2ccccc2)cc1 (configuration not stated) | 13.4 | 13.3 | 34.8* | 15.1
O=C(CSc1nnc(CNC(=O)c2ccccc2F)o1)Nc1ccc(OC(F)(F)F)cc1 | 63.0* | 6.2 | 31.9* | 9.2
O=C(CC1Oc2ccccc2NC1=O)Nc1ccccc1Br (configuration not stated) | 59.0* | -0.4 | -16.4 | -7.3
CCN1CCCC1CN(Cc1cc2cc(OC)ccc2[nH]c1=O)C(=O)Nc1ccccc1Cl (configuration not stated) | 49.5* | -38.1 | -54.1 | -29.6
Cc1cc2cc3c(cc2n2c(=O)n(CCN4CCCC4)nc12)OCO3 | 47.4* | 7.6 | 41.5* | 10.4
Cc1cc(C)cc(NC(=O)Nc2ccccc2OCc2cc(=O)n3c(ncn3C(C)C)n2)c1 | -10.2 | 50.2* | -26.8 | -6.0
Cn1c(=O)c2c(-c3ccccc3)n(-c3ccc4c(c3)OCCO4)cc2n(C)c1=O | 32.2* | 74.4* | -52.3 | -16.3
CCc1noc(-c2ccc(=O)n(CC(=O)Nc3ccccc3)c2)n1 | 22.4 | 16.0 | 37.7* | 14.1
O=C1Nc2ccccc2C(=O)C1C(c1ccc(Cl)cc1)C1C(=O)Nc2ccccc2C1=O (configuration not stated) | 88.2* | 34.5* | 41.1* | 39.9*
O=C(NCC(=O)N1CCC2(CC1)NCCc1[nH]cnc12)c1ccc(-c2ccccc2)cc1 | 1.7 | 48.6* | 0.4 | 4.7
Nc1nonc1C(=O)NCCNCc1ccc(F)cc1 | -3.6 | 1.2 | . | .
COc1ccc(CC(=O)Nc2c(C)nc3sccn3c2=O)cc1 | -17.1 | -27.9 | -10.5 | -10.4
COc1cccc(CNC(=O)Cn2cnc3c(c(C)c(C)n3-c3ccccc3)c2=O)c1 | -8.5 | -3.7 | 0.1 | -9.1
CC(NC(=O)Cc1cc(-c2ccc(F)cc2)on1)c1ccccc1 (configuration not stated) | 30.6* | 13.4 | 20.6 | 5.5
COc1ccc(CCNC(=O)Cn2c(=O)c3sccc3n(Cc3cccc([N+](=O)[O-])c3)c2=O)cc1OC | 16.2 | 27.3 | 44.5* | 10.6
COc1ccc2c(c1)c(N1CCCC1=O)c(C(=O)NCc1cccc(OC)c1OC)n2C | 2.5 | 8.6 | 13.6 | 57.4*
Cc1cccc(C)c1NC(=O)c1cccc(COc2ccc3c(c2)CCC3)c1 | -2.4 | 3.1 | 5.6 | 31.4*
CCc1nnc(NC(=O)Cn2ncc3c(=O)oc4ccc(C)cc4c32)s1 | 31.5* | 15.0 | 22.5 | 8.9
Cc1nn(C)cc1C(C)NC(=O)c1cc2c(s1)CN(C1CC1)C2 (configuration not stated) | 3.1 | 30.6* | -59.7 | -10.5
O=C(Nc1cnc(-c2ccc(F)cc2)nc1)C1CCC1 | 29.5 | 0.9 | 17.7 | 5.2
Cc1cccc(NC(=O)Cn2cnc3c(c(C)c(C)n3-c3ccccc3)c2=O)c1 | 22.9 | 0.2 | -0.4 | 6.5
Cc1ccc(C)c(NC(=O)c2cc(-c3cccnc3)n[nH]2)c1 | . | -14.2 | -12.3 | -0.2
CN(C)c1cc(-n2cnc(C(=O)NCc3cccc(Cl)c3)c2)ncn1 | 41.7* | 1.6 | 25.6 | 9.5
